Measurements as given in PMC11062922 (Nature Chemical Biology, 2023).
Like-named read-outs stand apart in the source and are kept apart here.

Key:
Conditions in all cases: read-out: apparent Kd, n = 1
[1] = test system: PRKD1
[2] = test system: PTK2B
[3] = test system: SIK3
[4] = test system: SLK
[5] = compound concentrations:100 nM and 1000 nM (sheet 'Lestaurtinib' of Supplementary Table 1),run:Lestaurtinib_02748_R2,Plate:MR024
[6] = compound concentrations:100 nM and 1000 nM (sheet 'Lestaurtinib' of Supplementary Table 1),run:Lestaurtinib_02896_R3,Plate:MR030
[7] = compound concentrations:100 nM and 1000 nM (sheet 'Lestaurtinib' of Supplementary Table 1),run:Lestaurtinib_02339_R2,Plate:MR001
[8] = compound concentrations:100 nM and 1000 nM (sheet 'Lestaurtinib' of Supplementary Table 1),run:Lestaurtinib_02422_R1,Plate:MR006
[9] = compound concentrations:100 nM and 1000 nM (sheet 'Lestaurtinib' of Supplementary Table 1),run:Lestaurtinib_02443_R3,Plate:MR009
[10] = compound concentrations:100 nM and 1000 nM (sheet 'Lestaurtinib' of Supplementary Table 1),run:Lestaurtinib_02473_R3,Plate:MR010
[11] = compound concentrations:100 nM and 1000 nM (sheet 'Lestaurtinib' of Supplementary Table 1),run:Lestaurtinib_02496_R1,Plate:MR013
[12] = compound concentrations:100 nM and 1000 nM (sheet 'Lestaurtinib' of Supplementary Table 1),run:Lestaurtinib_02496_R2,Plate:MR013
[13] = compound concentrations:100 nM and 1000 nM (sheet 'Lestaurtinib' of Supplementary Table 1),run:Lestaurtinib_02496_R3,Plate:MR013
[14] = compound concentrations:100 nM and 1000 nM (sheet 'Lestaurtinib' of Supplementary Table 1),run:Lestaurtinib_02748_R1,Plate:MR024
[15] = compound concentrations:100 nM and 1000 nM (sheet 'Lestaurtinib' of Supplementary Table 1),run:Lestaurtinib_03172_R3,Plate:MR031
[16] = compound concentrations:100 nM and 1000 nM (sheet 'Lestaurtinib' of Supplementary Table 1),run:Lestaurtinib_02367_R3,Plate:MR003
[17] = compound concentrations:100 nM and 1000 nM (sheet 'Lestaurtinib' of Supplementary Table 1),run:Lestaurtinib_02381_R3,Plate:MR004
[18] = compound concentrations:100 nM and 1000 nM (sheet 'Lestaurtinib' of Supplementary Table 1),run:Lestaurtinib_02422_R3,Plate:MR006
[19] = compound concentrations:100 nM and 1000 nM (sheet 'Lestaurtinib' of Supplementary Table 1),run:Lestaurtinib_02438_R2,Plate:MR008
[20] = compound concentrations:100 nM and 1000 nM (sheet 'Lestaurtinib' of Supplementary Table 1),run:Lestaurtinib_02482_R3,Plate:MR011
[21] = compound concentrations:100 nM and 1000 nM (sheet 'Lestaurtinib' of Supplementary Table 1),run:Lestaurtinib_02566_R3,Plate:MR014

For Lestaurtinib, the potency estimated from few doses ([1]; compound concentrations:100 nM and 1000 nM (sheet 'Lestaurtinib' of Supplementary Table 1),run:Lestaurtinib_02741_R1,Plate:MR023) was 13.3 nM, the potency estimated from few doses ([1]; compound concentrations:100 nM and 1000 nM (sheet 'Lestaurtinib' of Supplementary Table 1),run:Lestaurtinib_02741_R3,Plate:MR023) was 17.5 nM and the potency estimated from few doses [1, 5] was 208 nM. The potency estimated from few doses ([1]; compound concentrations:100 nM and 1000 nM (sheet 'Lestaurtinib' of Supplementary Table 1),run:Lestaurtinib_02748_R3,Plate:MR024) was 254 nM, the potency estimated from few doses ([1]; compound concentrations:100 nM and 1000 nM (sheet 'Lestaurtinib' of Supplementary Table 1),run:Lestaurtinib_02795_R3,Plate:MR022) was 193 nM and the potency estimated from few doses [1, 6] was 141 nM. It also gave a potency estimated from few doses [2, 7] of 971 nM, a potency estimated from few doses [2, 8] of 859 nM and a potency estimated from few doses ([2]; compound concentrations:100 nM and 1000 nM (sheet 'Lestaurtinib' of Supplementary Table 1),run:Lestaurtinib_02437_R3,Plate:MR007) of 800 nM. It also gave a potency estimated from few doses [2, 9] of 928 nM, a potency estimated from few doses [2, 10] of 58.4 nM and a potency estimated from few doses ([2]; compound concentrations:100 nM and 1000 nM (sheet 'Lestaurtinib' of Supplementary Table 1),run:Lestaurtinib_02487_R1,Plate:MR012) of 209 nM. For the same substance, the potency estimated from few doses [2, 11] was 974 nM, the potency estimated from few doses [2, 12] was 703 nM and the potency estimated from few doses [2, 13] was 966 nM. It also gave a potency estimated from few doses ([2]; compound concentrations:100 nM and 1000 nM (sheet 'Lestaurtinib' of Supplementary Table 1),run:Lestaurtinib_02572_R1,Plate:MR015) of 615 nM, a potency estimated from few doses ([2]; compound concentrations:100 nM and 1000 nM (sheet 'Lestaurtinib' of Supplementary Table 1),run:Lestaurtinib_02572_R2,Plate:MR015) of 666 nM and a potency estimated from few doses [2, 14] of 954 nM. The potency estimated from few doses [2, 15] was 1240 nM, the potency estimated from few doses ([3]; compound concentrations:100 nM and 1000 nM (sheet 'Lestaurtinib' of Supplementary Table 1),run:Lestaurtinib_02339_R3,Plate:MR001) was 1990 nM and the potency estimated from few doses [3, 16] was 2180 nM. For the same substance, the potency estimated from few doses ([3]; compound concentrations:100 nM and 1000 nM (sheet 'Lestaurtinib' of Supplementary Table 1),run:Lestaurtinib_02381_R2,Plate:MR004) was 2120 nM, the potency estimated from few doses [3, 17] was 1930 nM and the potency estimated from few doses ([3]; compound concentrations:100 nM and 1000 nM (sheet 'Lestaurtinib' of Supplementary Table 1),run:Lestaurtinib_02407_R3,Plate:MR005) was 1890 nM. The potency estimated from few doses ([3]; compound concentrations:100 nM and 1000 nM (sheet 'Lestaurtinib' of Supplementary Table 1),run:Lestaurtinib_02422_R2,Plate:MR006) was 1760 nM, the potency estimated from few doses [3, 18] was 1570 nM and the potency estimated from few doses ([3]; compound concentrations:100 nM and 1000 nM (sheet 'Lestaurtinib' of Supplementary Table 1),run:Lestaurtinib_02437_R2,Plate:MR007) was 1400 nM. It also gave a potency estimated from few doses ([3]; compound concentrations:100 nM and 1000 nM (sheet 'Lestaurtinib' of Supplementary Table 1),run:Lestaurtinib_02438_R1,Plate:MR008) of 1800 nM, a potency estimated from few doses [3, 19] of 1720 nM and a potency estimated from few doses ([3]; compound concentrations:100 nM and 1000 nM (sheet 'Lestaurtinib' of Supplementary Table 1),run:Lestaurtinib_02438_R3,Plate:MR008) of 1330 nM. The potency estimated from few doses ([3]; compound concentrations:100 nM and 1000 nM (sheet 'Lestaurtinib' of Supplementary Table 1),run:Lestaurtinib_02443_R1,Plate:MR009) was 1970 nM, the potency estimated from few doses ([3]; compound concentrations:100 nM and 1000 nM (sheet 'Lestaurtinib' of Supplementary Table 1),run:Lestaurtinib_02443_R2,Plate:MR009) was 1960 nM and the potency estimated from few doses [3, 9] was 964 nM. The potency estimated from few doses [3, 10] was 1240 nM, the potency estimated from few doses [3, 20] was 1570 nM and the potency estimated from few doses ([3]; compound concentrations:100 nM and 1000 nM (sheet 'Lestaurtinib' of Supplementary Table 1),run:Lestaurtinib_02487_R2,Plate:MR012) was 1700 nM. For the same substance, the potency estimated from few doses [3, 11] was 956 nM, the potency estimated from few doses [3, 13] was 1300 nM and the potency estimated from few doses ([3]; compound concentrations:100 nM and 1000 nM (sheet 'Lestaurtinib' of Supplementary Table 1),run:Lestaurtinib_02566_R1,Plate:MR014) was 1420 nM. It also gave a potency estimated from few doses [3, 21] of 1460 nM, a potency estimated from few doses ([3]; compound concentrations:100 nM and 1000 nM (sheet 'Lestaurtinib' of Supplementary Table 1),run:Lestaurtinib_02577_R1,Plate:MR016) of 1590 nM and a potency estimated from few doses ([3]; compound concentrations:100 nM and 1000 nM (sheet 'Lestaurtinib' of Supplementary Table 1),run:Lestaurtinib_02577_R2,Plate:MR016) of 1630 nM. For the same substance, the potency estimated from few doses ([3]; compound concentrations:100 nM and 1000 nM (sheet 'Lestaurtinib' of Supplementary Table 1),run:Lestaurtinib_02577_R3,Plate:MR016) was 1960 nM, the potency estimated from few doses ([3]; compound concentrations:100 nM and 1000 nM (sheet 'Lestaurtinib' of Supplementary Table 1),run:Lestaurtinib_02584_R2,Plate:MR017) was 1420 nM and the potency estimated from few doses ([3]; compound concentrations:100 nM and 1000 nM (sheet 'Lestaurtinib' of Supplementary Table 1),run:Lestaurtinib_02584_R3,Plate:MR017) was 1300 nM. For the same substance, the potency estimated from few doses ([3]; compound concentrations:100 nM and 1000 nM (sheet 'Lestaurtinib' of Supplementary Table 1),run:Lestaurtinib_02601_R1,Plate:MR018) was 1820 nM, the potency estimated from few doses ([3]; compound concentrations:100 nM and 1000 nM (sheet 'Lestaurtinib' of Supplementary Table 1),run:Lestaurtinib_02601_R2,Plate:MR018) was 1650 nM and the potency estimated from few doses ([3]; compound concentrations:100 nM and 1000 nM (sheet 'Lestaurtinib' of Supplementary Table 1),run:Lestaurtinib_02606_R2,Plate:MR019) was 1760 nM. It also gave a potency estimated from few doses ([3]; compound concentrations:100 nM and 1000 nM (sheet 'Lestaurtinib' of Supplementary Table 1),run:Lestaurtinib_02624_R1,Plate:MR020) of 1910 nM, a potency estimated from few doses ([3]; compound concentrations:100 nM and 1000 nM (sheet 'Lestaurtinib' of Supplementary Table 1),run:Lestaurtinib_02724_R1,Plate:MR021) of 1300 nM and a potency estimated from few doses ([3]; compound concentrations:100 nM and 1000 nM (sheet 'Lestaurtinib' of Supplementary Table 1),run:Lestaurtinib_02724_R2,Plate:MR021) of 1320 nM. It also gave a potency estimated from few doses ([3]; compound concentrations:100 nM and 1000 nM (sheet 'Lestaurtinib' of Supplementary Table 1),run:Lestaurtinib_02724_R3,Plate:MR021) of 1350 nM, a potency estimated from few doses ([3]; compound concentrations:100 nM and 1000 nM (sheet 'Lestaurtinib' of Supplementary Table 1),run:Lestaurtinib_02741_R2,Plate:MR023) of 1300 nM and a potency estimated from few doses [3, 14] of 1410 nM. For the same substance, the potency estimated from few doses [3, 5] was 1490 nM, the potency estimated from few doses ([3]; compound concentrations:100 nM and 1000 nM (sheet 'Lestaurtinib' of Supplementary Table 1),run:Lestaurtinib_02752_R1,Plate:MR025) was 1430 nM and the potency estimated from few doses ([3]; compound concentrations:100 nM and 1000 nM (sheet 'Lestaurtinib' of Supplementary Table 1),run:Lestaurtinib_02752_R2,Plate:MR025) was 1720 nM. The potency estimated from few doses ([3]; compound concentrations:100 nM and 1000 nM (sheet 'Lestaurtinib' of Supplementary Table 1),run:Lestaurtinib_02765_R2,Plate:MR026) was 1360 nM, the potency estimated from few doses ([3]; compound concentrations:100 nM and 1000 nM (sheet 'Lestaurtinib' of Supplementary Table 1),run:Lestaurtinib_02766_R1,Plate:MR027) was 1130 nM and the potency estimated from few doses ([3]; compound concentrations:100 nM and 1000 nM (sheet 'Lestaurtinib' of Supplementary Table 1),run:Lestaurtinib_02768_R3,Plate:MR028) was 1510 nM. It also gave a potency estimated from few doses ([3]; compound concentrations:100 nM and 1000 nM (sheet 'Lestaurtinib' of Supplementary Table 1),run:Lestaurtinib_02795_R1,Plate:MR022) of 2150 nM, a potency estimated from few doses ([3]; compound concentrations:100 nM and 1000 nM (sheet 'Lestaurtinib' of Supplementary Table 1),run:Lestaurtinib_02802_R1,Plate:MR029) of 1990 nM and a potency estimated from few doses ([3]; compound concentrations:100 nM and 1000 nM (sheet 'Lestaurtinib' of Supplementary Table 1),run:Lestaurtinib_02802_R3,Plate:MR029) of 1720 nM. The potency estimated from few doses [3, 6] was 1210 nM, the potency estimated from few doses ([3]; compound concentrations:100 nM and 1000 nM (sheet 'Lestaurtinib' of Supplementary Table 1),run:Lestaurtinib_03172_R1,Plate:MR031) was 1420 nM and the potency estimated from few doses ([3]; compound concentrations:100 nM and 1000 nM (sheet 'Lestaurtinib' of Supplementary Table 1),run:Lestaurtinib_03172_R2,Plate:MR031) was 1540 nM. For the same substance, the potency estimated from few doses [3, 15] was 1130 nM, the potency estimated from few doses ([3]; compound concentrations:100 nM and 1000 nM (sheet 'Lestaurtinib' of Supplementary Table 1),run:Lestaurtinib_03252_R1,Plate:MR032) was 1350 nM and the potency estimated from few doses ([3]; compound concentrations:100 nM and 1000 nM (sheet 'Lestaurtinib' of Supplementary Table 1),run:Lestaurtinib_03252_R2,Plate:MR032) was 1130 nM. The potency estimated from few doses ([3]; compound concentrations:100 nM and 1000 nM (sheet 'Lestaurtinib' of Supplementary Table 1),run:Lestaurtinib_03260_R2,Plate:MR033) was 1420 nM, the potency estimated from few doses [4, 7] was 859 nM and the potency estimated from few doses ([4]; compound concentrations:100 nM and 1000 nM (sheet 'Lestaurtinib' of Supplementary Table 1),run:Lestaurtinib_02364_R2,Plate:MR002) was 1540 nM. It also gave a potency estimated from few doses ([4]; compound concentrations:100 nM and 1000 nM (sheet 'Lestaurtinib' of Supplementary Table 1),run:Lestaurtinib_02364_R3,Plate:MR002) of 1370 nM, a potency estimated from few doses ([4]; compound concentrations:100 nM and 1000 nM (sheet 'Lestaurtinib' of Supplementary Table 1),run:Lestaurtinib_02367_R1,Plate:MR003) of 1350 nM and a potency estimated from few doses ([4]; compound concentrations:100 nM and 1000 nM (sheet 'Lestaurtinib' of Supplementary Table 1),run:Lestaurtinib_02367_R2,Plate:MR003) of 1300 nM. The potency estimated from few doses [4, 16] was 1530 nM, the potency estimated from few doses [4, 17] was 1210 nM and the potency estimated from few doses ([4]; compound concentrations:100 nM and 1000 nM (sheet 'Lestaurtinib' of Supplementary Table 1),run:Lestaurtinib_02407_R2,Plate:MR005) was 1670 nM. It also gave a potency estimated from few doses [4, 8] of 1150 nM, a potency estimated from few doses [4, 18] of 1360 nM and a potency estimated from few doses [4, 19] of 1420 nM. The potency estimated from few doses [4, 9] was 992 nM, the potency estimated from few doses [4, 20] was 1420 nM and the potency estimated from few doses [4, 12] was 1310 nM. For the same substance, the potency estimated from few doses [4, 13] was 1620 nM, the potency estimated from few doses [4, 21] was 1130 nM and the potency estimated from few doses ([4]; compound concentrations:100 nM and 1000 nM (sheet 'Lestaurtinib' of Supplementary Table 1),run:Lestaurtinib_02572_R3,Plate:MR015) was 1790 nM.
